# Values without a mark were called inactive.
# Tests used:
# Experiment in all cases: log2 ratio of Biotin-Ahx-Ub-VS probe labelling (fragment/DMSO); higher = less target engagement (more negative = stronger competition), active = hit call of the paper (q ≤ 0.05, log2 ratio ≤ -1)
# Details in all cases: compound concentration: 200 uM; treatment time: 3 h
# USP19 = target: T1, USP19 (UniProt O94966)
# T1 sequence (whole entry): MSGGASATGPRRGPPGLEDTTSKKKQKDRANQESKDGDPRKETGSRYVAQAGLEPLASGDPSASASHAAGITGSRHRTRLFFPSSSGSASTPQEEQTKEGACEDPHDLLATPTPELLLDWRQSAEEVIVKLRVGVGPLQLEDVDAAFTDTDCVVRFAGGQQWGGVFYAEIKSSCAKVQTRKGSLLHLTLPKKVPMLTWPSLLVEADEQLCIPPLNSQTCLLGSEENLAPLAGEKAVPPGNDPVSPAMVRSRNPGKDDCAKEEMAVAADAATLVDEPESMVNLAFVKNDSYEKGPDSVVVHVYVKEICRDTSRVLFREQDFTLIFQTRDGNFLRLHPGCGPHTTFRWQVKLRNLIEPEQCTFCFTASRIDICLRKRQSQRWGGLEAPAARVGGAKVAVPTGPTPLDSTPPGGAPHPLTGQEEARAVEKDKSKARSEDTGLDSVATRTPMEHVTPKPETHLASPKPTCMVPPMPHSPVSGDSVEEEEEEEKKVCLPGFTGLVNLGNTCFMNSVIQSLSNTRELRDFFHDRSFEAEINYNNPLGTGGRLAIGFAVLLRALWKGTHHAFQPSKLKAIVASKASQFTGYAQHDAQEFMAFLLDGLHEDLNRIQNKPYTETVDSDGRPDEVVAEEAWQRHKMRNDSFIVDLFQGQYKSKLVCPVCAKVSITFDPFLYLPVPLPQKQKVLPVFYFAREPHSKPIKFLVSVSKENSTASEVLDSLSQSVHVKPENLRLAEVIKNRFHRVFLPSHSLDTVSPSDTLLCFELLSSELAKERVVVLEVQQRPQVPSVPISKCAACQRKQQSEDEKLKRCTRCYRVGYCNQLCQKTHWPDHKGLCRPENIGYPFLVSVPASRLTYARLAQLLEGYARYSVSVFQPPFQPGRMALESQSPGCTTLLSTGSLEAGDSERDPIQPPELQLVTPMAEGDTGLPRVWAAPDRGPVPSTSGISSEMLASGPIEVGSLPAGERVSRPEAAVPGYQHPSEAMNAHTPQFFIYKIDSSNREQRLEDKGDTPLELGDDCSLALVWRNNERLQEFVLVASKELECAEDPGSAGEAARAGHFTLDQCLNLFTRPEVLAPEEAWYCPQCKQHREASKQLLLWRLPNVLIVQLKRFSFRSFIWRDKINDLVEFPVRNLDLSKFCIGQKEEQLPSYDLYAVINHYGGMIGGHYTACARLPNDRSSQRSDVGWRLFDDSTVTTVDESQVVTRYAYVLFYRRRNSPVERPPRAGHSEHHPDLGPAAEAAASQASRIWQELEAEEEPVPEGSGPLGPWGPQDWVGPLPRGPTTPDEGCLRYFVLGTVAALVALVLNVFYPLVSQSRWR
# How it was run: (§1)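 Each value is an average log2 ratio of fragment to vehicle, tested by unpaired t-test. The underlying Spectronaut label-free quantities were global-median-normalised, and only proteins with ≥2 unique peptides were included. Triplicate HEK293T lysate samples (495 µg) were exposed to fragment at 200 µM or vehicle for 3 h, then to Biotin-Ahx-Ub-VS at 0.5 µM final for 1 h, before NeutrAvidin enrichment of labelled DUBs, LysC and trypsin digestion, and diaPASEF LC-MS/MS.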
# USP22 = target: T2, USP22 (UniProt Q9UPT9)
# T2 sequence (whole entry): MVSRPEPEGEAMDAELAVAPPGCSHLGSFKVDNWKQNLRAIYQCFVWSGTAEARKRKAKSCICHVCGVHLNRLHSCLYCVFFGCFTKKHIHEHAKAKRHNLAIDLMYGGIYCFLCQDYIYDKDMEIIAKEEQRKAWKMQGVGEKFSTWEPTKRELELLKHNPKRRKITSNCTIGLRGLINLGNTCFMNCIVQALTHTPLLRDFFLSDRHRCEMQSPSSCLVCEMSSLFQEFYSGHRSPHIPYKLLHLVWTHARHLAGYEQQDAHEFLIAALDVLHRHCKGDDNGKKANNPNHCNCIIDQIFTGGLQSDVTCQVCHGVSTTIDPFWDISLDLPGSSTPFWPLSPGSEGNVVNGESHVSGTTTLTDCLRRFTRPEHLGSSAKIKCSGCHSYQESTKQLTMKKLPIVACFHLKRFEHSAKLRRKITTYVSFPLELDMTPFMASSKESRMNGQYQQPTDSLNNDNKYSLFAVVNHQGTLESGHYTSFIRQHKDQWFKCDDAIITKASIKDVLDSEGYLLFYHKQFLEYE
# How it was run: as §1
# USP24 = USP24 (UniProt Q9UPU5)
# USP24, sequence (Q9UPU5 whole entry): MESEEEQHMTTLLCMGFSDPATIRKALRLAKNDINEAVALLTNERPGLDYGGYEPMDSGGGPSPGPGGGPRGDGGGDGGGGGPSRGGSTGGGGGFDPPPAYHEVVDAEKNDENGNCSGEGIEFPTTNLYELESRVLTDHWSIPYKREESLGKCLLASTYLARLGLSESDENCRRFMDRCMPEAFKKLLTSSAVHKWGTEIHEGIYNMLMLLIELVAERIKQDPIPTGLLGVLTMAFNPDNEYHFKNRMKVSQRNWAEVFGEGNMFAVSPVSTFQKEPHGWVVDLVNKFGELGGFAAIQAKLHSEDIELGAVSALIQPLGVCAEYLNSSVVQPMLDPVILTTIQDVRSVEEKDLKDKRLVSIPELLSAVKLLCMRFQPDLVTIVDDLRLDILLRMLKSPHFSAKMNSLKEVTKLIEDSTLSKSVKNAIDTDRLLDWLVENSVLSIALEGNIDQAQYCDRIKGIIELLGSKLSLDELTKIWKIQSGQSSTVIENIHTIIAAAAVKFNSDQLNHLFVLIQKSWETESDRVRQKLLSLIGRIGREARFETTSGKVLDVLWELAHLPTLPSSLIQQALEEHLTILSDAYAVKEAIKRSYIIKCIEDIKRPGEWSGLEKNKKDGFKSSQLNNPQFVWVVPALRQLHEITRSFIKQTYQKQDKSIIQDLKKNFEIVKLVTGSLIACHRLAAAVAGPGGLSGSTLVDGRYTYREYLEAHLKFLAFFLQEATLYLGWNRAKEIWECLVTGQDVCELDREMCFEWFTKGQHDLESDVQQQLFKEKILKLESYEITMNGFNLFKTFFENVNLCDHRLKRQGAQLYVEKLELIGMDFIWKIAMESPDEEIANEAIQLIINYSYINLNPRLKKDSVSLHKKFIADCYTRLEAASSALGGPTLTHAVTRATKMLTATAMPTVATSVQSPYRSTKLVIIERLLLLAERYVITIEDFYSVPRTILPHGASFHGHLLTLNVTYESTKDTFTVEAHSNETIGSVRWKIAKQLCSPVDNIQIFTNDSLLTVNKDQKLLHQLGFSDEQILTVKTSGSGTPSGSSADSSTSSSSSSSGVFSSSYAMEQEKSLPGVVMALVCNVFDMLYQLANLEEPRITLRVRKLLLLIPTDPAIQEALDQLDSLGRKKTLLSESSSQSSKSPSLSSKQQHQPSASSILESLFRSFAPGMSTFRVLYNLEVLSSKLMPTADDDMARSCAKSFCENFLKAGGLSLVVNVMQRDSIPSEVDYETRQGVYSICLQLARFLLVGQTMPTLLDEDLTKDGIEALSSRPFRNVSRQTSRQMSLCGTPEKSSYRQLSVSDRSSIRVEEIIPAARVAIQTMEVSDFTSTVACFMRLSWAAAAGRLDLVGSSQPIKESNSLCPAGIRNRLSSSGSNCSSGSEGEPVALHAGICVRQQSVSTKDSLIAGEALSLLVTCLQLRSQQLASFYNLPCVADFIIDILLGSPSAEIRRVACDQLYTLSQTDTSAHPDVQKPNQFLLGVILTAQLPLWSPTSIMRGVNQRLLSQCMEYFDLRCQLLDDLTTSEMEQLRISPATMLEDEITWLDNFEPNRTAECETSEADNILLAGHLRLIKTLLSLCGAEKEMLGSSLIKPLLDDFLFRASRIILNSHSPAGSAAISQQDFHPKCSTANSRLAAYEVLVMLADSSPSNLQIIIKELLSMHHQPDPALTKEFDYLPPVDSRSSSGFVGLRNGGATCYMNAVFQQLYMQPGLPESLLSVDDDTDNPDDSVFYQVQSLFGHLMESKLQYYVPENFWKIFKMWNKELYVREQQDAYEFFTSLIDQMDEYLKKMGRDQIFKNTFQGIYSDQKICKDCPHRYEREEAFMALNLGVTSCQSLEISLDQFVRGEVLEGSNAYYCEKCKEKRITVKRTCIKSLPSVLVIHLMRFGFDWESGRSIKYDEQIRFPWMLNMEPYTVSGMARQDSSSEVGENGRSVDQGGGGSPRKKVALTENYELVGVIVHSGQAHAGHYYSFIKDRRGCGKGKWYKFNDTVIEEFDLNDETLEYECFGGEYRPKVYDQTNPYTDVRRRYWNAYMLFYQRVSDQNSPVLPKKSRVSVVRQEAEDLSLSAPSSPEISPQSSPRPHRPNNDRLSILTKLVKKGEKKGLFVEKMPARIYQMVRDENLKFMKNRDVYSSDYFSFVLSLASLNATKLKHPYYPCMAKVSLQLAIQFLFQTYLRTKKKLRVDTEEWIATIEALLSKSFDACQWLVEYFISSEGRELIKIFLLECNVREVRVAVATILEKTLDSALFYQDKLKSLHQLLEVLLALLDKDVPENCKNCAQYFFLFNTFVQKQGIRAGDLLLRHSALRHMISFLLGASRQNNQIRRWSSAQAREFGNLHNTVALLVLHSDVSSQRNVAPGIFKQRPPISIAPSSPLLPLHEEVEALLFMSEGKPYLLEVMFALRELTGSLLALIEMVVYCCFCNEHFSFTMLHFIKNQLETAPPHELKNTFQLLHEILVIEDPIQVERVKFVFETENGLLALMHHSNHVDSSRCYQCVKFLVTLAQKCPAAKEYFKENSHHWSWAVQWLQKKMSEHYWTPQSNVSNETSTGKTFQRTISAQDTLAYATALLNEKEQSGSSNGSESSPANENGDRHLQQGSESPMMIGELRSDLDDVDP
# How it was run: as §1
# USP25 = target: T3, USP25 (UniProt Q9UHP3)
# T3 sequence (whole entry): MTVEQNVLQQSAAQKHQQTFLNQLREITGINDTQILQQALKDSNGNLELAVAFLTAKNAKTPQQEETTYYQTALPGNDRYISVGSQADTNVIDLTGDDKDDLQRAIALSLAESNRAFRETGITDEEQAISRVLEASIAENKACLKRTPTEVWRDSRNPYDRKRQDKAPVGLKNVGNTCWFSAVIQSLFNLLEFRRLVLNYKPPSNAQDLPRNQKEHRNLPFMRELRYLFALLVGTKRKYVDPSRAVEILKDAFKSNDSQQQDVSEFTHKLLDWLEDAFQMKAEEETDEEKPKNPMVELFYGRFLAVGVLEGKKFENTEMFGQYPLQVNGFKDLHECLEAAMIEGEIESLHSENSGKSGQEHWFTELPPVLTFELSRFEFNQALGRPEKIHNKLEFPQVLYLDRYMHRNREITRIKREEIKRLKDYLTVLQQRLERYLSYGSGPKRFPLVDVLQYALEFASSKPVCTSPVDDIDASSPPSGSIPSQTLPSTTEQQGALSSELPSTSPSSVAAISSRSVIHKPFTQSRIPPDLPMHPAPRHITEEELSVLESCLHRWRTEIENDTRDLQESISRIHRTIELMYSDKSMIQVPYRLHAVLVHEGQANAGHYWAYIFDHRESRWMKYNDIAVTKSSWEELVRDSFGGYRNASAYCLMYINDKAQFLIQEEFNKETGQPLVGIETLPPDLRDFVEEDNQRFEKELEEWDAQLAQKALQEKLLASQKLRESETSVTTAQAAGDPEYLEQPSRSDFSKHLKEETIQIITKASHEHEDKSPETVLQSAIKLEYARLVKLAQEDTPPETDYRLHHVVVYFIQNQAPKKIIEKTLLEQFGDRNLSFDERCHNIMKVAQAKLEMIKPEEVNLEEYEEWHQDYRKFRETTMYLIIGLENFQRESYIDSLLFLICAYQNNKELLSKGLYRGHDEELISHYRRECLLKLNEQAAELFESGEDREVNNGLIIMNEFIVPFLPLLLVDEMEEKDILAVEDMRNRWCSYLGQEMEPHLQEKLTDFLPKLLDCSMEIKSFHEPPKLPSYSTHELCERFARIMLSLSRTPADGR
# How it was run: as §1
# USP28 = target: T4, USP28 (UniProt Q96RU2)
# T4 sequence (whole entry): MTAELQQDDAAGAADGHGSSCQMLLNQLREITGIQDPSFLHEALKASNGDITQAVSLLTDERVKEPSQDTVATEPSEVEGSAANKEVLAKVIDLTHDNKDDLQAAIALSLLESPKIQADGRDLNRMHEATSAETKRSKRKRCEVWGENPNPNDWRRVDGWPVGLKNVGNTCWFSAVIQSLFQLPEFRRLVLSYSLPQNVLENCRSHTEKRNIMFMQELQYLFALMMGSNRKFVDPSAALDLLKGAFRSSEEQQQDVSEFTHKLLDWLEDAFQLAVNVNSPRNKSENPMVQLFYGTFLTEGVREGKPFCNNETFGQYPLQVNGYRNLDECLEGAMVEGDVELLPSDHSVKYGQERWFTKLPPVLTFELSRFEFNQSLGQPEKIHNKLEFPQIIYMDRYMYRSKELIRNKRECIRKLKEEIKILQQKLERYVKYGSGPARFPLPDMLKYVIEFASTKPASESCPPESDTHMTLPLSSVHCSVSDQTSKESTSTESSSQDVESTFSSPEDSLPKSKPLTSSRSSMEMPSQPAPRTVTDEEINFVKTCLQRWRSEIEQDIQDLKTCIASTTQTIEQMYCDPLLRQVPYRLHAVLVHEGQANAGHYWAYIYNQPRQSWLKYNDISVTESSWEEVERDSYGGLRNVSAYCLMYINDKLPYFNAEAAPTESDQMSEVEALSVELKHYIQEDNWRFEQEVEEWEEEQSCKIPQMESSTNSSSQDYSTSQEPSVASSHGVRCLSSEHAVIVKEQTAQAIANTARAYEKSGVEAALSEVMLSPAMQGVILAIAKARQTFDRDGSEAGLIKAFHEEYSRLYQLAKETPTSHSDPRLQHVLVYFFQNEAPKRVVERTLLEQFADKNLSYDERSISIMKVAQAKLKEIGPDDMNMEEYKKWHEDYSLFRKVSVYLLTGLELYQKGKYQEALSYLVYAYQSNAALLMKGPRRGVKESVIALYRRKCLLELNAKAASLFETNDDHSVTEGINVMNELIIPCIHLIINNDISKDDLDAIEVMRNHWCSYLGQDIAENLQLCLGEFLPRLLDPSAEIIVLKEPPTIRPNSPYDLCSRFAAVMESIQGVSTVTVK
# How it was run: as §1
structure (smiles),measurement,setting,value
O=C(CCl)N1CCOC(c2cccc(F)c2)C1 (stereo not given),log2 ratio of Biotin-Ahx-Ub-VS probe labelling,USP19,-0.335
same,log2 ratio of Biotin-Ahx-Ub-VS probe labelling,USP22,-0.24
same,log2 ratio of Biotin-Ahx-Ub-VS probe labelling,USP24,-1.13 (active)
same,log2 ratio of Biotin-Ahx-Ub-VS probe labelling,USP25,-0.541
same,log2 ratio of Biotin-Ahx-Ub-VS probe labelling,USP28,-0.953

# From the supplement of paper PMC11732987, “Enantioselective OTUD7B fragment discovery through chemoproteomics screening and high-throughput optimisation” (Communications Chemistry, 2025)
